Screening results deposited in PubChem by several laboratories.
INS promoter inh – inhibitors of insulin promoter-driven GFP, primary screen, imaging, TRM-6 cells (human fetal islet line), eGFP reporter, cell count | 0.9% of 130,000 active | inhibition, % at 2 µM | AID 1273, 2008 | reporter expression induced with tamoxifen;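 active means inhibition above the mean plus 3 SD, with well images judged a real hit on visual review, cut at about 60% in these data, passing the limit was not always enough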
p97 ATPase inh – inhibitors of human p97 ATPase, primary screen, biochemical; AID 1481, 2009; inhibition, % at 8 µM; 0.42% of 220,000 active; recombinant p97 ATPase, Kinase-Glo ATP luminescence, 3 h; Transitional endoplasmic reticulum ATPase (Homo sapiens), P55072; in the data active means inhibition above about 15%;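 further: 0% = DMSO vehicle and 100% = wells lacking enzyme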
Target sequence (P55072 whole entry, looked up): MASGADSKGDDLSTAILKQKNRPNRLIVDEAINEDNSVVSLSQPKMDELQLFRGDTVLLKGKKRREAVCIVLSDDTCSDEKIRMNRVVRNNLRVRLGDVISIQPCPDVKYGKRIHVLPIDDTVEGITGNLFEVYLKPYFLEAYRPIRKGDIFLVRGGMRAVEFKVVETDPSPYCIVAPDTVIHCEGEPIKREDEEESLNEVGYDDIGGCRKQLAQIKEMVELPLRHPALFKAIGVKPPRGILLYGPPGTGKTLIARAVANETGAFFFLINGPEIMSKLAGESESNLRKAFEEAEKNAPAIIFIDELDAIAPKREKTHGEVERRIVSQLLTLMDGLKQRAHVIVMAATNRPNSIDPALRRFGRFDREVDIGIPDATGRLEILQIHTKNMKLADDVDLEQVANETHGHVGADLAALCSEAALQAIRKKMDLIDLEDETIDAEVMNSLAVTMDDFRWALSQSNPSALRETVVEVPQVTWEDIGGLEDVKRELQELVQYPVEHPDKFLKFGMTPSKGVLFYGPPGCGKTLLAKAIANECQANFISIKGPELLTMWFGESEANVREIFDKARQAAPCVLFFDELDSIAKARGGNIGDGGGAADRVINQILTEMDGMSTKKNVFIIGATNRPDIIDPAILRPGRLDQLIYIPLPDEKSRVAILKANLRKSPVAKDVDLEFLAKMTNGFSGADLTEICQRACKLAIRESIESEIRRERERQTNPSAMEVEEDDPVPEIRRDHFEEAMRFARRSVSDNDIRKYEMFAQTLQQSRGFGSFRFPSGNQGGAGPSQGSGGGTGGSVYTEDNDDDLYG
ROMK mod – ROMK potassium channel modulators, primary screen, cell-based, thallium flux, MLSMR library. Tet-inducible ROMK, thallium flux fluorescence; actives lie on both sides. B-score at 10 µM. 2% of 130,000 active;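 active means signal ratio slope over the read window, or its plate-corrected B-score, at least 3 SD from the plate mean, either direction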;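 further: B-score of the F/F0 ratio slope over 7 to 12 s after thallium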
PTEN del growth – growth suppression of PTEN-null HCT116, primary screen, cell-based, CellTiter-Glo; HCT116 PTEN-null viability, 60 h; active compounds read low; viability, % at 10 µM; 1.2% of 140,000 active; AID 827, 2007;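 active means viability at or below a set limit, 4 SD under the median of all tested compounds, cut at about 3.7% in these data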;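 further: PTEN knockout HCT116 line with beta catenin targeted HCT116 as companion control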
bCat KO growth – primary screen for growth suppressors in beta-catenin knockout HCT116 cells (colon tumor, human); 1.5% of 140,000 active; viability, % at 10 µM; HCT116 beta-catenin knockout viability, CellTiter-Glo, 60 h; active compounds read low;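 active means viability at or under a set limit, the compound median less 4 SD, cut at about 6% in these data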;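 further: 0% = Hyamine 1622 control at 20 µM and 100% = untreated cell control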
L major viab – Leishmania major promastigote growth inhibition, primary screen | Leishmania major promastigotes, resazurin fluorescence viability | inhibition, % at 10 µM | 9% of 200,000 active; in the data active means inhibition above about 50%;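 further: promastigotes grown with compound for 44 hours at 28 °C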
An asterisk follows results filed as active; x = no result shown. In the library only some 10% were active in any assay of this set; here they are far more common.

SMILES	INS promoter inh	p97 ATPase inh	ROMK mod	PTEN del growth	bCat KO growth	L major viab
O=C(OCc1ccc(F)cc1)c1ccc2c(c1)-c1ccccc1C2=O	-21	10	x	98	104	-7
O=C(COC(=O)CNS(=O)(=O)c1ccc(F)c(F)c1F)Nc1ccc(OC(F)F)cc1	25	5	0.48	101	90	82*
OCCC1CN(Cc2cccc(-c3ccco3)c2)CCN1Cc1ccsc1 (centres undefined)	0	-6	-1	x	x	85*
COc1cnc(-c2ccccn2)nc1Oc1cccc(Cl)c1	x	1	x	69	75	100*
Cc1cc2cc(C(c3nnnn3Cc3ccco3)N3CCc4ccccc43)c(=O)[nH]c2cc1C (centres undefined)	x	4	-0.18	81	83	20
COc1ccc(/C=C/C(=O)N2CCN(c3ccccn3)CC2)c2ccccc12	-28	2	-0.06	x	x	-3
Cc1cc(C)n(-c2nc3c(c(=O)n(C)c(=O)n3C)n2CC(O)COc2ccccc2C)n1 (centres undefined)	77*	3	x	x	x	0
CCOc1ccc(N2C(=O)/C(=C\c3ccc(O)c(OC)c3)S(=O)(=O)C2c2cccc([N+](=O)[O-])c2)cc1 (centres undefined)	x	-2	-0.8	x	x	22
CN1/C(=C\C=O)C(C)(C)c2ccccc21	-67	-2	0.44	x	x	11
N#Cc1c(N)nc2c(c1N)CC(CCl)O2 (centres undefined)	46	5	1.2	92	105	57*
Cc1cc(N2CCN(C3CCCCC3)CC2)nc2cccc(O)c12	x	5	x	87	78	85*
CCc1ccc(C(=O)COC(=O)c2ccc(-c3nnc(-c4ccccc4)o3)cc2)cc1	7	-1	x	91	90	-5
CC1CC(C)CN(CCCCOc2ccc([N+](=O)[O-])cc2)C1 (centres undefined)	11	1	-0.27	97	86	95*
CCn1nc(C)c(CNC(=O)Nc2ccccc2C(=O)OC)c1C	x	-1	-1.7	x	x	-2
COc1ccc(NC(=S)N2CCN(C/C=C/c3ccccc3)CC2)cc1OC	-42	-1	x	84	79	74*
CCOC(=O)Cc1nn[nH]n1	-10	3	0.11	x	x	-2
COCCCN=C(c1ccco1)n1c(=S)nc(-c2ccco2)n(CCCOC)c1=S	x	3	x	95	96	-7
COc1ccc(N2C(=O)C3C(c4ccc(C(=O)O)cc4)NC(Cc4ccccc4)(C(=O)O)C3C2=O)c([N+](=O)[O-])c1 (centres undefined)	x	0	0.15	x	x	-9
CC/C(=C/c1sc2ccccc2[n+]1CC)SC	0	-4	0.46	78	79	91*
Cc1ccc(OCCCn2ccnc2)cc1C	13	-3	0.1	104	100	100*
COc1cccc(-n2c(SCC(=O)Nc3sc4c(c3C(N)=O)CCC4)nc3ccccc3c2=O)c1	x	4	1.8	79	82	52*
COc1cccc(NC(=O)Cn2c(=O)c3c(ncn3Cc3ccccc3)n(Cc3ccccc3)c2=O)c1	-48	6	-1.6	68	64	69*
Cc1ccc(OCCN2C(=O)c3ccccc3C2=O)c([N+](=O)[O-])c1	-8	1	0.43	104	96	-5
Cc1cccn2c(=O)c(/C=C(\C#N)S(=O)(=O)c3ccccc3)c(Oc3ccc(Cl)cc3)nc12	-308	3	x	2.2*	3.6*	47
Cc1ccc(-c2nc(NCc3cccnc3)c3ccccc3n2)cc1	x	5	0.35	72	82	83*
c1ccc(Cn2nnnc2C(c2cccs2)N2CCCCCC2)cc1 (centres undefined)	-8	-1	x	75	73	13
Cc1ccc(SCc2[nH]nc3c2C(c2ccco2)C(C#N)=C(N)O3)cc1 (centres undefined)	-56	-1	x	57	53	62*
CC(C)NC(=O)COc1ccc(S(=O)(=O)N(C)Cc2ccccc2)cc1	x	0	x	x	x	x
Cc1ccccc1Cn1ccc(=NCc2ccccc2)cc1	-40	-4	x	27	24	100*
CCCCCOC(=O)Nc1ccc(S(=O)(=O)Nc2cccc([N+](=O)[O-])c2)cc1	37	6	-0.04	85	92	62*
